This passage reports outcome and AC50 results from PubChem BioAssay (EPA / NIEHS).

Read-out in experiment [1]: Monokine induced gamma interferon (MIG), CXCL9 (gene 4283)
The experiment is described as follows: BSK_KF3CT_MIG: BioMAP Diversity Plus: KF3CT Assay for Monokine induced gamma interferon (MIG) Biomarker Activity (AID 2284248). To be noted: primary human keratinocytes with fibroblasts. In short, it runs like this:
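MIG in dosed human skin co-cultures was measured by ELISA at 24 h, relative to DMSO.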

Read-out in experiment [2]: Collagen I, COL1A1 (gene 1277)
Put plainly: BSK_hDFCGF_CollagenI: BioMAP Diversity Plus: hDFCGF Assay for Collagen I Biomarker Activity (AID 2284250). To be noted: primary human foreskin fibroblasts. In outline: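 Primary human foreskin fibroblasts (hDFCGF system) exposed to chemical for 24 h; Collagen I measured by ELISA. Activity fitted in the positive direction relative to DMSO baseline, with SRB total-protein staining in parallel cultures for overt cytotoxicity.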

Read-out in experiment [3]: Interferon-inducible T-cell alpha chemoattractant (ITAC), CXCL11 (gene 6373)
The experiment is described as follows: BSK_hDFCGF_ITAC: BioMAP Diversity Plus: hDFCGF Assay for Interferon-inducible T-cell alpha chemoattractant (ITAC) Biomarker Activity (AID 2284251). To be noted: primary human foreskin fibroblasts. In short, it runs like this: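 Fibroblasts (human foreskin, primary) are treated with chemical, cultured 24 h, then assayed for I-TAC by ELISA. Overt toxicity is checked in parallel cultures by sulforhodamine B staining of total protein at the same time point.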

Read-out in experiment [4]: Plasminogen activator inhibitor-1 (PAI1), SERPINE1 (gene 5054)
Put plainly: BSK_KF3CT_PAI1: BioMAP Diversity Plus: KF3CT Assay for Plasminogen activator inhibitor-1 (PAI1) Biomarker Activity (AID 2284252). To be noted: primary human keratinocytes with fibroblasts. In outline:
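Human primary keratinocyte/foreskin fibroblast co-culture was dosed with compound and sampled at 24 h. PAI-1 was quantified by ELISA, with activity fitted in the positive direction relative to DMSO vehicle as baseline.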

Read-out in experiment [5]: Interleukin-8 (IL8), CXCL8 (gene 3576)
The experiment is described as follows: BSK_KF3CT_IL8: BioMAP Diversity Plus: KF3CT Assay for Interleukin-8 (IL8) Biomarker Activity (AID 2284254). To be noted: primary human keratinocytes with fibroblasts. In short, it runs like this:
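Using parallel SRB-stained cultures to flag overt toxicity, the study quantified IL-8 by ELISA in human keratinocyte–foreskin fibroblast co-cultures 24 h after dosing, with DMSO as negative control and baseline.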

Read-out in experiment [6]: Intercellular Adhesion Molecule 1 (ICAM1), ICAM1 (gene 3383)
Put plainly: BSK_BE3C_ICAM1: BioMAP Diversity Plus: BE3C Assay for Intercellular Adhesion Molecule 1 (ICAM1) Biomarker Activity (AID 2284278).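 Also: cell-surface ICAM-1 protein level quantified by ELISA.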 The following applies: primary human bronchial epithelial cells. In short, it runs like this: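 Primary human bronchial epithelial cells were exposed to compound for 24 h, after which cell-surface ICAM-1 was quantified by ELISA. Activity was fitted in the gain-of-signal direction against DMSO as negative control and baseline.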

Read-out in experiment [7]: Collagen I, COL1A1 (gene 1277)
Put plainly: BSK_MyoF_CollagenI: BioMAP Diversity Plus: MyoF Assay for Collagen I Biomarker Activity (AID 2284238). To be noted: primary human lung fibroblasts. In short, it runs like this:
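Measured by ELISA: Collagen I from human lung fibroblasts 24 h after compound addition, analysed for signal gain with DMSO as baseline; overt toxicity read from SRB staining of parallel cultures at the same time.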

Read-out in experiment [8]: Collagen III, COL3A1 (gene 1281)
Put plainly: BSK_MyoF_CollagenIII: BioMAP Diversity Plus: MyoF Assay for Collagen III Biomarker Activity (AID 2284239). The following applies: primary human lung fibroblasts. In outline: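 Multiplexed cell assay in lung fibroblasts, harvested at 24 h post-dose. Collagen III detected by ELISA, with positive-direction fitting relative to DMSO vehicle.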

Read-out in experiment [9]: Interleukin 17F (IL17F), IL17F (gene 112744)
The experiment is described as follows: BSK_BT_xIL17F: BioMAP Diversity Plus: BT Assay for Interleukin 17F (IL17F) Biomarker Activity (AID 2284243). To be noted: primary human B cells with PBMC. In short, it runs like this:
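Luminex readout of IL-17F secretion, 24 h; cells: human B cells with PBMC; positive-direction analysis, DMSO control.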

Read-out in experiment [10]: Basic fibroblast growth factor (bFGF), FGF2 (gene 2247)
The experiment is described as follows: BSK_MyoF_bFGF: BioMAP Diversity Plus: MyoF Assay for Basic fibroblast growth factor (bFGF) Biomarker Activity (AID 2284246). To be noted: primary human lung fibroblasts. In short, it runs like this:
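Human lung fibroblasts were dosed with chemicals and bFGF was quantified by ELISA 24 h later. Activity was fitted in the gain-of-signal direction relative to DMSO as negative control and baseline. Parallel SRB total-protein staining tracked overt cytotoxicity.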

Read-out in experiment [11]: Collagen IV, COL4A1 (gene 1282)
Put plainly: BSK_MyoF_CollagenIV: BioMAP Diversity Plus: MyoF Assay for Collagen IV Biomarker Activity (AID 2284247). To be noted: primary human lung fibroblasts. In short, it runs like this: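 Primary human lung fibroblasts were exposed to test chemicals and sampled 24 h after dosing. Collagen IV levels were measured by ELISA and fitted in the positive direction against DMSO as negative control and baseline.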

Read-out in experiment [12]: Plasminogen activator inhibitor-1 (PAI1), SERPINE1 (gene 5054)
The experiment is described as follows: BSK_MyoF_PAI1: BioMAP Diversity Plus: MyoF Assay for Plasminogen activator inhibitor-1 (PAI1) Biomarker Activity (AID 2284256).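 As to outcome: PAI-1 protein level measured by ELISA in fibroblast cultures; PAI-1 read 24 h after compound addition.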 The following applies: primary human lung fibroblasts. In outline:
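In this multiplexed primary-cell system, fibroblasts from human lung received compound for 24 h before ELISA detection of PAI-1; overt toxicity was checked by SRB (0.1%, TCA-fixed, 560 nm) in parallel wells.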

Read-out in experiment [13]: Interleukin-8 (IL8), CXCL8 (gene 3576)
Put plainly: BSK_MyoF_IL8: BioMAP Diversity Plus: MyoF Assay for Interleukin-8 (IL8) Biomarker Activity (AID 2284261). To be noted: primary human lung fibroblasts. In short, it runs like this:
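DMSO-normalised, upward-fitted IL-8 ELISA signal; human lung fibroblasts, 24 h chemical treatment.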

Read-out in the next experiment: Decorin, DCN (gene 1634)
Put plainly: BSK_MyoF_Decorin: BioMAP Diversity Plus: MyoF Assay for Decorin Biomarker Activity (AID 2284265). The following applies: primary human lung fibroblasts. In outline: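 In this multiplexed fibroblast system, secreted or surface decorin is detected by ELISA one day after dosing, with increases scored against the DMSO vehicle.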

Experiment [14] in a line: BSK_MyoF_SRB: Viability Assessment in the BioMAP Diversity Plus: MyoF Assay (AID 2284267).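 Also: total protein by SRB absorbance in parallel cultures as cytotoxicity measure; cells assessed 24 h after compound addition.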 To be noted: primary human lung fibroblasts. In short, it runs like this: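 Human lung fibroblasts dosed with chemical and assessed 24 h later for overt cytotoxicity in parallel cultures. Total protein quantified by sulforhodamine B staining (0.1% SRB after 10% TCA fixation), read at 560 nm, analysed in positive direction versus DMSO baseline.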

Read-out in experiment [15]: TIMP metallopeptidase inhibitor 1 (TIMP1), TIMP1 (gene 7076)
Put plainly: BSK_MyoF_TIMP1: BioMAP Diversity Plus: MyoF Assay for TIMP metallopeptidase inhibitor 1 (TIMP1) Biomarker Activity (AID 2284269). The following applies: primary human lung fibroblasts. In outline:
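ELISA read-out of TIMP-1 from primary human lung fibroblast cultures 24 h after compound dosing; gain of signal relative to DMSO vehicle baseline defines activity.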

Activity calls are given as the source filed them. The calls were made as follows: active = hit-call score of the fitted dose curve at least 0.9, where 1 is the maximum; inactive = score below 0.9.

Consider `O=C1CCCN1CCO`, for which the result in experiment [1], in experiment [2], in experiment [3], in experiment [4], in [5] and in experiment [6] was inactive.
With `CC(C)C(=O)C(C)C`, the outcome in experiment [7], in [8], in experiment [9], in experiment [10], in [11] and in [12] was inactive. Moreover, the outcome was “inactive” in experiment [13]; “inactive” with Decorin, DCN (gene 1634); “inactive” in experiment [14]; “inactive” in experiment [15].
As for `CCCCC(CC)COCC1CO1` (stereo unspecified), the result in [1], in [2], in [3], in experiment [4], in experiment [5] and in [6] was inactive.
For orientation: AC50 means the concentration giving half of the maximal activity seen. Take `CC(C)(c1cc(Br)c(OCCO)c(Br)c1)c1cc(Br)c(OCCO)c(Br)c1`: the AC50 in experiment [7] was 6.65 µM (active); in [8] it was 7.69 µM (active); in [9] it was 23.8 µM (active); in experiment [10], 9.52 µM (active); in [11], 9.43 µM (active); in [12], 9.61 µM (active). The AC50 in experiment [13] was 10.6 µM (active); with Decorin, DCN (gene 1634), 9.76 µM (active); in experiment [14] it was 5.78 µM (active); in experiment [15], 9.33 µM (active).
As for `O=C(Nc1ccccc1SSc1ccccc1NC(=O)c1ccccc1)c1ccccc1`, the outcome in experiment [7], in [8], in [10], in [11], in [12] and in [13] was inactive. Moreover, the outcome with Decorin, DCN (gene 1634) was “inactive”; in experiment [14] it was “inactive”; in [15], “inactive”. The AC50 in experiment [9] is 9.15 µM (active).
With `O=C(Cl)c1cc(C(=O)Cl)cc(C(=O)Cl)c1`, the AC50 was 30.7 µM (active) in experiment [7]; 33.2 µM (active) in [8]; 29.5 µM (active) in experiment [9]; 36.9 µM (active) in [10]; 30 µM (active) in experiment [11]; 39.1 µM (active) in [12]. Also, the figures for the AC50 in [14] and in experiment [15] were 34.7 µM (active) and 31.2 µM (active), respectively. In the experiment with Decorin, DCN (gene 1634), the outcome was inactive.
Consider `CCCCCCCCc1ccc(Nc2ccc(CCCCCCCC)cc2)cc1`, for which the result in [7], in experiment [8], in experiment [9], in experiment [10], in [11] and in [12] was inactive. The outcome in [13] was “inactive”; in the experiment with Decorin, DCN (gene 1634), “inactive”; in [14] it was “inactive”; in experiment [15] it was “inactive”.
In the case of `S=C(NC1CCCCC1)NC1CCCCC1`, the result in experiment [7], in experiment [8], in experiment [9], in [10], in experiment [11] and in [12] was inactive. The outcome in [13] is “inactive”; with Decorin, DCN (gene 1634), “inactive”; in experiment [14] it was “inactive”; in experiment [15] it was “inactive”.
Regarding `C=CCOc1c(Br)cc(Br)cc1Br`, the AC50 was 20 µM (active) in experiment [7]; 26.2 µM (active) in [8]; 26.8 µM (active) in [9]; 34 µM (active) in [10]; 5.88 µM (active) in experiment [11]; 26.6 µM (active) in experiment [12]. Besides, the AC50 in experiment [14] is 27.7 µM (active); in experiment [15], 31.2 µM (active). Further, the outcome in experiment [13] is “inactive”; with Decorin, DCN (gene 1634) it was “inactive”.
